In general, inhibition refers to the change of the read-out against control, counted positive when it falls.

The first assay deals with Solute carrier family 2, facilitated glucose transporter member 1 (Homo sapiens) (UniProt P11166). Put plainly: ST_JUDE_LEISH: Cytotoxicity at 2uM final concentration against transgenic Leishmania Mexicana promastigotes LmGLUT1 that are glucose transport deficient and complemented with the human glucose transporter GLUT1. Activity is measured by DNA content using SYBR green in vitro. It counts as functional.
Chain of Solute carrier family 2, facilitated glucose transporter member 1 (Homo sapiens) (P11166 whole entry): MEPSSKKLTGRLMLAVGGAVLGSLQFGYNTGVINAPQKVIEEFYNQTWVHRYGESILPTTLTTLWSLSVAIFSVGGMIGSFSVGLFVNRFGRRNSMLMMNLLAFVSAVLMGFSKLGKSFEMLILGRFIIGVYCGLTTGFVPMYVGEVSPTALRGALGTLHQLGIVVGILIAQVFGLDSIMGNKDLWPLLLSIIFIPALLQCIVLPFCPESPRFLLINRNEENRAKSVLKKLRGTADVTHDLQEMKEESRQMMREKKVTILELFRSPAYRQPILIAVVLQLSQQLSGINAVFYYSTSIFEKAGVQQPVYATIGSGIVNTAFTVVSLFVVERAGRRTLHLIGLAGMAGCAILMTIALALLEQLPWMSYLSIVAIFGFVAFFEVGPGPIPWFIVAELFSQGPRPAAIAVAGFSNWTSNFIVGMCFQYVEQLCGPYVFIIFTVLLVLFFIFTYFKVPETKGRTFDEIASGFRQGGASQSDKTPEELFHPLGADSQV
For `OCCOCCNCc1cccc(C#Cc2cc3ncnc(Nc4ccc(OCc5cccc(F)c5)c(Cl)c4)c3s2)n1`, the inhibition is -0.5%.
Still for that read-out and setting: the same measure for `N=C(N)Nc1ccc(OCCCCCOc2ccc(NC(=N)N)cc2Br)c(Br)c1`: 4.63%.
In the case of `Cc1cc(NCCC(=O)NCCOc2ccccc2)nc(NCc2ccccc2C)n1`, the inhibition was found to be 3.15%.
As to `COC(=O)c1sc2ccccc2c1NC(=O)c1ccc(C)c(C)c1`, the inhibition was 5.3%.
The same measure, in the same setting: with `O=C(/C=C/c1ccc(Cl)c(Cl)c1)NCCCCCN1CCC(NC(=O)Nc2ccccc2Cl)CC1` the figure was 0.63%; with `N#Cc1cc([N+](=O)[O-])ccc1-n1nc(-c2cccc(Cl)c2)n(Cc2ccco2)c1=S`, 1.94%; with `O=C(Nc1ccc(Cl)cc1)Nc1cccc(-c2cccc(-c3nc4cc(C(F)(F)F)ccc4[nH]3)c2)c1`, -0.58%.
On the same count and under the same terms, with `COc1ccc(CNC2Cc3ccccc3C2)cc1-c1ccc(S(=O)(=O)NCCN2CCCC2)s1` the figure was 17.7%; with `COc1ccc(C=NN=c2c3ccccc3[nH]c3ccccc23)c2ccccc12`, 6.42%; with `COc1cc2ncnc(Nc3ccc(OCc4ccccc4)c(I)c3)c2cc1OC`, 1.41%.
Still for that read-out and setting: with `CCN(CC)CCCN(C(=O)c1cc2c(C)nn(-c3ccccc3)c2s1)c1nc(-c2ccc(OC)cc2)cs1` the figure was 10.5%; with `C[C@H](Cc1ccc(S(=O)(=O)c2ccc(C[C@@H](C)NC[C@H](O)c3cccc(Cl)c3)cc2)cc1)NC[C@H](O)c1cccc(Cl)c1`, 2.7%.
In the case of `Cc1ccc(C)c2sc(N(CCCn3ccnc3)C(=O)c3ccco3)nc12`, the inhibition is 4.42%.
Turning to `CC(C)Cn1c(Sc2ccc(C#N)c([N+](=O)[O-])c2)nnc1-c1ccc(N(C)C)cc1`, the inhibition was -0.55%.
For the compound `O=c1[nH]c2c(cc1CNC1CCCCC1)c(-c1ccc(F)cc1)nn2-c1ccccc1`, the inhibition is -1.4%.
The same measure, in the same setting: with `N=C(NCc1ccccc1)Nc1nc(-c2ccc(OCCCn3ccnc3)cc2)cs1` the figure was 29.9%.
Consider `OCC1CCN(Cc2ccc(-c3cccc(-c4nc5ccccc5[nH]4)c3)cc2)CC1`, for which the inhibition is 1.15%.
With `COc1cc2c(cc1OC)CN(CCc1ccc(NC(=O)c3cc4cc(Cl)ccc4[nH]3)cc1)CC2`, the inhibition came to 8.2%.
Same read-out and setting: with `CN(C)CCN(C)Cc1ccc(-c2ccc3c(Nc4ccc(Oc5ccccn5)cc4)ccnc3c2)o1` the figure was -2.89%.
On the same count and under the same terms, with `CN1CCC(N2CCN(Cc3cccc(-c4ccc(-c5nc6cc(C(F)(F)F)ccc6[nH]5)cc4)c3)CC2)CC1` the figure was 2.62%; with `CN(Cc1cccc(F)c1)C1CCN(c2cc(NC(=O)c3cccc(F)c3)ccn2)CC1`, 3.06%.
On to `CC[C@H](C)CNC(=O)c1ccnc(-c2ccc(CNCCCc3ccccc3)cc2)c1`, for which the inhibition came out at 1.95%.
On the same count and under the same terms, the same measure for `COc1ccc(NC(=O)NC2CCN(CCCCCNC(=O)/C=C/c3ccc(Cl)c(Cl)c3)CC2)cc1`: -1.04%; for `CC(C)(C)c1ccc(NC(=O)c2ccc(CN3CCCN(Cc4cccc(C#N)c4)CC3)cc2)cc1`: 6.54%.
As for `O=C(CCc1c[nH]cn1)Nc1cccc(-c2ccc(-c3nc4ccccc4[nH]3)cc2)c1`, the inhibition was determined as 6.89%.
Still for that read-out and setting: with `CN=c1nc(NN=Cc2ccccc2Cl)[nH]c(=Nc2cccc(C(F)(F)F)c2)[nH]1` the figure was 8.53%; with `O=C(Nc1cccc(CN2CCCN(Cc3ccc(O)cc3)CC2)c1)c1cccc(Cl)c1`, 12.2%; with `COc1ccc(CNCCCCCCCNCc2ccc(Cl)c(Cl)c2)cc1Cl`, 5.86%.
The same measure, in the same setting: with `Cc1cc(C)c(NC(=O)N[C@H]2CCN(CCCCCNC(=O)/C=C/c3ccc(Cl)c(Cl)c3)C2)c(C)c1` the figure was -0.8%; with `O=C(NC1CC1)c1ccc(N2CCCC(COc3ccc4c(c3)CCCC4)C2)nc1` (stereo not given), 2.1%.
Take `O=C(Cn1c(CCc2cccc(F)c2F)nc(=O)c2ccccc21)N(Cc1ccc(-c2ccc(C(F)(F)F)cc2)cc1)C1CCN(C2CCOCC2)CC1`: the inhibition came to 1.91%.
`CN1CCN(c2cc3c(cc2Cl)CCN3C(=O)Cc2ccc(Cl)c(NC(=O)Nc3cccc(C#N)c3)c2)CC1`: the inhibition was -0.57%.
As for `Cc1cccc2nc(-c3ccc(-c4cccc(CNCCc5ccncc5)c4)cc3)[nH]c12`, the inhibition was 5.55%.
Still for that read-out and setting: the same measure for `CCN1CCN(c2ccc(NC(=O)c3cc4c(C)nn(-c5ccccc5)c4s3)cc2C)CC1`: 1.44%.
On to `O=S(=O)(ON=C1CCc2ccccc21)c1ccc(Cl)cc1`, for which the inhibition was 1.95%.
The same measure, in the same setting: the same measure for `Clc1ccc(OCc2ccccc2)c(-c2nc(-c3nc4ccc(Cl)cc4[nH]3)cs2)c1`: 3.08%; for `COc1ccc(CCN2CCC(CN(C)Cc3cnn(-c4ccccc4)c3)CC2)cc1`: 4.24%; for `Cc1c(-c2cccc(C(C)(C)NCCCN3CCCCC3)c2)cnc(N)c1C`: -0.39%.
With `O=C(Nc1ccc(Br)cc1)N(CCN1CCOCC1)CC(O)COc1ccc(Cl)c(F)c1` (stereo not given), the inhibition is -0.94%.
The same measure, in the same setting: with `CC(C)c1cccc(C(C)C)c1NC(=O)NNC(=O)c1ccc(CCN2CCC(c3nc(COCC(F)(F)F)c(-c4ccc(F)cc4)o3)CC2)cc1` the figure was 10.8%.

In a further assay the target is Hexose transporter 1 (Plasmodium falciparum) (UniProt O97467). Put plainly: ST_JUDE_LEISH: Cytotoxicity at 2uM final concentration against transgenic Leishmania Mexicana promastigotes LmPfHT that are glucose transport deficient and complemented with the Plasmodium falciparum hexose transporter. Activity is measured by DNA content using SYBR green in vitro. The assay is classed as functional.
As for `OCCOCCNCc1cccc(C#Cc2cc3ncnc(Nc4ccc(OCc5cccc(F)c5)c(Cl)c4)c3s2)n1`, the inhibition is 1.33%.
`N=C(N)Nc1ccc(OCCCCCOc2ccc(NC(=N)N)cc2Br)c(Br)c1`: the inhibition amounted to 1.79%.
`Cc1cc(NCCC(=O)NCCOc2ccccc2)nc(NCc2ccccc2C)n1`: the inhibition is 0.58%.
The same measure, in the same setting: with `COC(=O)c1sc2ccccc2c1NC(=O)c1ccc(C)c(C)c1` the figure was 4.87%; with `O=C(/C=C/c1ccc(Cl)c(Cl)c1)NCCCCCN1CCC(NC(=O)Nc2ccccc2Cl)CC1`, 0.55%; with `N#Cc1cc([N+](=O)[O-])ccc1-n1nc(-c2cccc(Cl)c2)n(Cc2ccco2)c1=S`, 1.56%.
For the compound `O=C(Nc1ccc(Cl)cc1)Nc1cccc(-c2cccc(-c3nc4cc(C(F)(F)F)ccc4[nH]3)c2)c1`, the inhibition was -0.83%.
On the same count and under the same terms, with `COc1ccc(CNC2Cc3ccccc3C2)cc1-c1ccc(S(=O)(=O)NCCN2CCCC2)s1` the figure was 15.5%; with `COc1ccc(C=NN=c2c3ccccc3[nH]c3ccccc23)c2ccccc12`, 5.85%; with `COc1cc2ncnc(Nc3ccc(OCc4ccccc4)c(I)c3)c2cc1OC`, 0.71%.
Still for that read-out and setting: the same measure for `CCN(CC)CCCN(C(=O)c1cc2c(C)nn(-c3ccccc3)c2s1)c1nc(-c2ccc(OC)cc2)cs1`: 9.13%.
The same measure, in the same setting: the same measure for `C[C@H](Cc1ccc(S(=O)(=O)c2ccc(C[C@@H](C)NC[C@H](O)c3cccc(Cl)c3)cc2)cc1)NC[C@H](O)c1cccc(Cl)c1`: 4%; for `Cc1ccc(C)c2sc(N(CCCn3ccnc3)C(=O)c3ccco3)nc12`: 5.62%.
As to `CC(C)Cn1c(Sc2ccc(C#N)c([N+](=O)[O-])c2)nnc1-c1ccc(N(C)C)cc1`, the inhibition turned out to be 0.63%.
The same measure, in the same setting: with `O=c1[nH]c2c(cc1CNC1CCCCC1)c(-c1ccc(F)cc1)nn2-c1ccccc1` the figure was -1.47%; with `N=C(NCc1ccccc1)Nc1nc(-c2ccc(OCCCn3ccnc3)cc2)cs1`, 35.3%; with `OCC1CCN(Cc2ccc(-c3cccc(-c4nc5ccccc5[nH]4)c3)cc2)CC1`, 1.08%.
Still for that read-out and setting: the same measure for `COc1cc2c(cc1OC)CN(CCc1ccc(NC(=O)c3cc4cc(Cl)ccc4[nH]3)cc1)CC2`: 0.43%; for `CN(C)CCN(C)Cc1ccc(-c2ccc3c(Nc4ccc(Oc5ccccn5)cc4)ccnc3c2)o1`: -0.77%; for `CN1CCC(N2CCN(Cc3cccc(-c4ccc(-c5nc6cc(C(F)(F)F)ccc6[nH]5)cc4)c3)CC2)CC1`: 3.31%.
On the same count and under the same terms, the same measure for `CN(Cc1cccc(F)c1)C1CCN(c2cc(NC(=O)c3cccc(F)c3)ccn2)CC1`: 3.18%; for `CC[C@H](C)CNC(=O)c1ccnc(-c2ccc(CNCCCc3ccccc3)cc2)c1`: 1.1%; for `COc1ccc(NC(=O)NC2CCN(CCCCCNC(=O)/C=C/c3ccc(Cl)c(Cl)c3)CC2)cc1`: -0.81%.
For the compound `CC(C)(C)c1ccc(NC(=O)c2ccc(CN3CCCN(Cc4cccc(C#N)c4)CC3)cc2)cc1`, the inhibition was determined as 7.31%.
On the same count and under the same terms, with `O=C(CCc1c[nH]cn1)Nc1cccc(-c2ccc(-c3nc4ccccc4[nH]3)cc2)c1` the figure was 4.68%; with `CN=c1nc(NN=Cc2ccccc2Cl)[nH]c(=Nc2cccc(C(F)(F)F)c2)[nH]1`, 8.1%; with `O=C(Nc1cccc(CN2CCCN(Cc3ccc(O)cc3)CC2)c1)c1cccc(Cl)c1`, 13.4%.
On to `COc1ccc(CNCCCCCCCNCc2ccc(Cl)c(Cl)c2)cc1Cl`, for which the inhibition turned out to be 4.67%.
For the compound `Cc1cc(C)c(NC(=O)N[C@H]2CCN(CCCCCNC(=O)/C=C/c3ccc(Cl)c(Cl)c3)C2)c(C)c1`, the inhibition is -0.95%.
On the same count and under the same terms, the same measure for `O=C(NC1CC1)c1ccc(N2CCCC(COc3ccc4c(c3)CCCC4)C2)nc1` (stereo not given): 1.8%; for `O=C(Cn1c(CCc2cccc(F)c2F)nc(=O)c2ccccc21)N(Cc1ccc(-c2ccc(C(F)(F)F)cc2)cc1)C1CCN(C2CCOCC2)CC1`: 2.37%.
Regarding `CN1CCN(c2cc3c(cc2Cl)CCN3C(=O)Cc2ccc(Cl)c(NC(=O)Nc3cccc(C#N)c3)c2)CC1`, the inhibition is -0.51%.
Turning to `Cc1cccc2nc(-c3ccc(-c4cccc(CNCCc5ccncc5)c4)cc3)[nH]c12`, the inhibition worked out at 3.23%.
With `CCN1CCN(c2ccc(NC(=O)c3cc4c(C)nn(-c5ccccc5)c4s3)cc2C)CC1`, the inhibition stood at 3.9%.
Same read-out and setting: with `O=S(=O)(ON=C1CCc2ccccc21)c1ccc(Cl)cc1` the figure was -0.07%; with `Clc1ccc(OCc2ccccc2)c(-c2nc(-c3nc4ccc(Cl)cc4[nH]3)cs2)c1`, 2.99%.
For `COc1ccc(CCN2CCC(CN(C)Cc3cnn(-c4ccccc4)c3)CC2)cc1`, the inhibition worked out at 6.13%.
On the same count and under the same terms, the same measure for `Cc1c(-c2cccc(C(C)(C)NCCCN3CCCCC3)c2)cnc(N)c1C`: -0.25%.
As for `O=C(Nc1ccc(Br)cc1)N(CCN1CCOCC1)CC(O)COc1ccc(Cl)c(F)c1` (stereo not given), the inhibition is -1.53%.
On the same count and under the same terms, with `CC(C)c1cccc(C(C)C)c1NC(=O)NNC(=O)c1ccc(CCN2CCC(c3nc(COCC(F)(F)F)c(-c4ccc(F)cc4)o3)CC2)cc1` the figure was 11.4%.

These data come from ChEMBL document CHEMBL3433997, “St. Jude Leishmania screening dataset” (2016).
